Source: PubChem BioAssay
IDE cell inh: inhibitors of human insulin-degrading enzyme in cells. inhibition, % at 5.59 µM. HEK cells, FAbetaB cleavage, fluorescence polarization. actives 0.41% (n = 320,000);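 active = percent inhibition above the average of all tested compounds plus 3 SD, set per screening campaign, cut at about 16% in these data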;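 note: IDE supplied by intact live HEK cells; FP after avidin binding of uncleaved biotin substrate so inhibition keeps polarization high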
Target sequence (P14735 whole entry, looked up): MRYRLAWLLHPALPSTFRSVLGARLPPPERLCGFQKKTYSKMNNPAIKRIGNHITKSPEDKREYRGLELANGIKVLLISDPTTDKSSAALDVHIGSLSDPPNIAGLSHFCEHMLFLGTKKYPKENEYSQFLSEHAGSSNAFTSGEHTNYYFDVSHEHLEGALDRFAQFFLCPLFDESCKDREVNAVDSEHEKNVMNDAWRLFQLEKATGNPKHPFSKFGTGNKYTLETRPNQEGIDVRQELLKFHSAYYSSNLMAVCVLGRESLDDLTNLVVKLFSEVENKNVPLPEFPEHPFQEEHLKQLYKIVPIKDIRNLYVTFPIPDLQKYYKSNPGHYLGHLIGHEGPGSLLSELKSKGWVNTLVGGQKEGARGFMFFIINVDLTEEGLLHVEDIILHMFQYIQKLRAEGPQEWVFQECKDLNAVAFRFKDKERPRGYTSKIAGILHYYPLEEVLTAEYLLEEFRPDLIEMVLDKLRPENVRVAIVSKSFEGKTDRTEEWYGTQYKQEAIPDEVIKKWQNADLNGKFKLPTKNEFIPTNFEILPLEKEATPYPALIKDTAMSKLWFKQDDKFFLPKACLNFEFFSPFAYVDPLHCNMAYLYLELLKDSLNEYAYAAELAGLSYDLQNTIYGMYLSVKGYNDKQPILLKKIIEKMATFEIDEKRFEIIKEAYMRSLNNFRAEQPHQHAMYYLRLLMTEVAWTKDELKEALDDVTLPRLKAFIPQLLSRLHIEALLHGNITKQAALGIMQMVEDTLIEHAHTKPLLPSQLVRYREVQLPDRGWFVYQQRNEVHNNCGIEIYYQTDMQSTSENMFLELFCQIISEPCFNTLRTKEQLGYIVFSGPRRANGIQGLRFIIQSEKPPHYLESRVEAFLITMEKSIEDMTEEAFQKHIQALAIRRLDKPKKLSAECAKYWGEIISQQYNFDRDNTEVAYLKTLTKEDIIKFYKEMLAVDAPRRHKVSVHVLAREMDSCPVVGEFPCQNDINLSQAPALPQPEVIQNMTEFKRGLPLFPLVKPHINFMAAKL
LANA-H2A inh: blocks KSHV LANA binding to histone H2A/H2B; cell-free LANA-H2A/H2B peptide, fluorescence polarization; inhibition, % (test concentration not listed); actives 0.6% (n = 320,000); AID 2629; in the data active = inhibition mostly above about 10%, no sharp cut-off; inactive = mostly below about 6.7%
HDAC3 inhib: inhibitors of human histone deacetylase 3 | AID 2718 | actives 0.15% (n = 320,000) | recombinant HDAC3, fluorogenic peptide/trypsin coupled, fluorescence | O15379 | inhibition, % at 8.3 µM; in the data active = inhibition above about 26%, passing the limit was not always enough
IDE cell activ: boosts human insulin-degrading enzyme activity in HEK cells. activation, % at 5.96 µM. P14735. FAbeta-B cleavage, fluorescence polarization; 0% vehicle, 100% cell-free pure enzyme wells. AID 493087. actives 0.073% (n = 340,000);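 active = activation above the mean of all tested compounds plus 3 SD, set per screening campaign, cut at about 17% in these data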
SUMO Mot1 rescue: blocks SUMOylation pathway, rescuing yeast Mot1-301 growth; S. cerevisiae Mot1-301 growth rescue, ATP luminescence, 38.5C; percent above DMSO median, 100 means doubled; growth rescue, % at 18.8 µM; AID 2716; actives 1% (n = 320,000);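 active = every valid replicate shows activation above 250% relative to neutral control wells; inactive = the rest, any valid replicate at or below 250%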
Hits are given with their value; i = inactive; ? = inconclusive; nt = not tested or not shown; + = active, no number. This is a sample that favours compounds with a hit; in the whole collection about 2.1% have one here.

SMILES	IDE cell inh	LANA-H2A inh	HDAC3 inhib	IDE cell activ	SUMO Mot1 rescue
C#CCOCCOCCOCCNc1nc(N2CCN(C(=O)CCCCCCCCCCNC(=O)[C@H](CCCCN)n3cc(C[C@@H](C)CC)nn3)CC2)nc(N2CCN(C(=O)CCCCCCCCCCNC(=O)[C@H](CCCN=C(N)N)n3cc(C[C@@H](C)CC)nn3)CC2)n1	i	i	?	47	i
Cc1cc(C)c(C)c(S(=O)(=O)NCCCN2CCCC2=O)c1C	i	i	i	i	i
COc1ccc(C(C(=O)NCc2ccccc2)N(Cc2ccco2)C(=O)c2cnccn2)cc1 (stereo not given)	i	i	i	i	i
CC(=O)Oc1ccc(N(C(C)=O)S(=O)(=O)c2cccs2)cc1	i	i	i	i	i
COc1ccc(-n2cc(-c3ccc(OC)c(OC)c3)[nH]c2=S)cc1	i	i	nt	i	545
CC(OC(=O)Cn1[nH]c(=O)c2ccccc2c1=O)C(=O)Nc1ccc(F)cc1Cl (stereo not given)	i	i	i	i	i
CN(CCCN1c2ccccc2CCc2ccccc21)CC(=O)c1ccc(Cl)cc1	i	i	i	nt	i
Cc1nn(-c2ccccc2)c(-c2ccccc2[N+](=O)[O-])c1C(=O)O	i	i	i	nt	293.8
CC(=O)c1ccc(N(C(=O)CNC(=O)c2ccco2)C(C(=O)NC2CCCC2)c2cccnc2)cc1 (stereo not given)	i	i	i	i	i
Cc1nn(-c2ccccc2)c(N)c1C(O)(CC(=O)C(F)(F)F)C(F)(F)F (stereo not given)	i	i	i	i	333
O=C(Nc1ccc(Oc2cccc(C(F)(F)F)c2)nc1)c1ccco1	i	i	i	i	342.1
Oc1c(/C=N/c2ccccn2)sc2ccccc12	i	i	i	i	+
Cc1c(C)c2c(OCC(=O)N3CCC(C(N)=O)CC3)cc3c(c2oc1=O)CCC(C)(C)O3	i	i	i	i	610
CN1CCN(C2=Nc3ccccc3Oc3ccc(Cl)cc32)CC1	i	14	i	i	i
CC/C(=N\NC(=O)c1nnn(-c2nonc2N)c1-c1ccc2c(c1)OCO2)c1ccccc1	i	i	i	i	i
CC(c1nnnn1C1CCCCC1)N(Cc1ccccc1)Cc1cccnc1 (stereo not given)	i	i	i	i	278.4
Cc1ccccc1NC(=S)N1CCC(C(=O)c2ccc(F)cc2)CC1	i	28	i	i	i
CS(=O)c1ccccc1O (stereo not given)	i	39	i	i	i
O=C(CNC(=O)c1ccc(Br)cc1)NCc1cccnc1	i	i	i	i	i
Cc1ccc(Cn2nc(C)c(C(=O)N3CCN(S(=O)(=O)/C=C/c4ccccc4)CC3)c2C)cc1	i	i	i	32.8	i
CC(=O)Nc1nc(C)c(-c2nc3ccc([N+](=O)[O-])cc3[nH]2)s1	i	i	i	i	i
Cc1ccccc1NC(=O)CN1C(=O)COc2ccc(S(=O)(=O)N3CCCC3)cc21	i	13.8	i	i	i
COc1cccc(OCC(=O)Nc2ccncc2)c1	i	i	i	i	i
CCN1C(=O)CCCc2ccccc21	i	i	i	i	i
C=CCn1c(SCc2ccc(C(=O)NCCO)cc2)nc2sc(C)c(C)c2c1=O	i	23	i	i	nt
SMILES	IDE cell inh	LANA-H2A inh	HDAC3 inhib	IDE cell activ	SUMO Mot1 rescue
CC1=C(C(N)=O)C(c2ccc(Br)cc2)n2nc(CCCO)nc2N1 (stereo not given)	i	16	i	i	i
NC(=O)CN1CCOCCOCCN(CC(N)=O)CCOCCOCC1	i	i	i	i	i
CC(OC(=O)c1cc(S(=O)(=O)N2CCOCC2)ccc1F)C(=O)NC1CCCC1 (stereo not given)	i	25	i	i	i
COC(=O)[C@H](CCSC)NC(=O)[C@@H](Cc1cnc[nH]1)NC(=O)OCc1ccccc1	i	i	i	i	i
CNC(=O)c1cc(S(=O)(=O)N2CC(C)OC(C)C2)ccc1N1CCCCC1 (stereo not given)	nt	nt	nt	i	nt
Nc1cc2cccnc2cc1Cl	nt	nt	nt	i	nt
O=C(Nc1ccc(F)c(Cl)c1)C1CC(=O)N(Cc2ccco2)C1 (stereo not given)	i	+	i	i	i
CC(C(=O)Oc1ccc2c(c1)OCO2)N1C(=O)c2ccccc2C1=O (stereo not given)	i	21	i	nt	i
CCOC(=O)c1c(NC(=O)CCS(=O)(=O)c2ccccc2)sc2c1CCN(C)C2	i	52.6	i	i	i
COc1ccc(OC(=O)C(C)N2C(=O)c3ccccc3C2=O)cc1 (stereo not given)	i	i	i	i	i
Cc1ccc(NC(=O)c2cccc(S(=O)(=O)N(C)C3CCCCC3)c2)nc1	i	i	i	i	i
